Compound activity (PubChem BioAssay)
Sampled rows, rich in hits. Any-hit rate of the full collection: about 12%.
PLK1 PBD inh – blocks phosphopeptide binding to human PLK1 polo-box domain; P53350; Plk1 PBD binding of FITC phosphopeptide, fluorescence polarization; 360,000 compounds, 2.8% hits; Potency, µM, inactives show max response, negative = inhibition, most hits filed as inhibitors; further: series mostly up to about 57 µM; on the % scale 0 is the no-effect control and ±100 the full control effect; nearly all actives have a fitted effect of over 65% in size
Target sequence (P53350 whole entry, looked up, the tested form may be a part): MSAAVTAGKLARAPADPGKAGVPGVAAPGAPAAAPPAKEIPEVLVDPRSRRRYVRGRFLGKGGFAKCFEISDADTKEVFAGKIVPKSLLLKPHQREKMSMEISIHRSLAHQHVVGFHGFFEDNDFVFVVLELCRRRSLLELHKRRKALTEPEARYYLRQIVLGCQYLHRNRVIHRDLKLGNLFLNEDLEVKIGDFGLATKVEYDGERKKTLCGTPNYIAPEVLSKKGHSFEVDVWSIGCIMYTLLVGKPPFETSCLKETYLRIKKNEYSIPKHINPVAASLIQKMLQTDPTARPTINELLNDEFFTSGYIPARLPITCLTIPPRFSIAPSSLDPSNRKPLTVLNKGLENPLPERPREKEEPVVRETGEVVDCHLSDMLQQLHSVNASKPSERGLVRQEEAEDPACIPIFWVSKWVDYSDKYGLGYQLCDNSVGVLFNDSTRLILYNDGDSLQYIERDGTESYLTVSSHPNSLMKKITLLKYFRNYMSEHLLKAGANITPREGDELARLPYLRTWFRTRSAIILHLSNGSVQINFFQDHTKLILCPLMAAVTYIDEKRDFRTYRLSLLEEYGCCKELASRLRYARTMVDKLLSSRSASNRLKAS
HP1b chromo inh – blocks HP1-beta chromodomain binding to methylated histone tails; Potency, µM (top dose mostly 114 µM), without a hit: at the highest dose activity change, negative = inhibition, most hits filed as inhibitors; 390,000 compounds, 0.56% hits; P83916; AlphaScreen HP1-beta / biotin-H3K9me3 peptide binding; further: nearly all actives have a fitted effect of over 70% in size
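Compound inhibition of the preformed complex between 50 nM HP1-beta and 50 nM biotinylated H3K9me3 peptide was read by AlphaScreen. Buffer was PBS pH 7.4 with 0.01% Tween-20. Incubations ran 30 min at room temperature, with 10 ug/mL donor/acceptor beads.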
BAZ2B inh – inhibitors of human BAZ2B bromodomain; Q9UIF8; AlphaScreen BAZ2B-H3K14Ac peptide displacement; Potency, µM (doses to about 114 µM), for the others: top-dose activity change, negative = inhibition, actives largely listed as inhibitors; 360,000 compounds, 4.4% hits; AID 504333; further: on the % scale 0 is the no-effect control and ±100 the full control effect; nearly all actives have a fitted effect of over 60% in size
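Multi-concentration screen (max 110 uM) measuring displacement of acetylated histone H3 peptide from BAZ2B by AlphaScreen, using 50 nM protein, 50 nM peptide and 10 ug/mL streptavidin donor plus Ni-chelate acceptor beads.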
JMJD2A Tudor – inhibitors of human JMJD2A Tudor domain. O75164. AlphaScreen JMJD2A-Tudor / H3K4me3 peptide binding. Potency, µM (top dose mostly 114 µM), without a hit: top-dose activity change, negative = inhibition, hits mostly inhibitors. 390,000 compounds, 4.4% hits. AID 504339; further: on the % scale 0 is the no-effect control and ±100 the full control effect; nearly all actives have a fitted effect of over 50% in size
Sfp inh – Sfp phosphopantetheinyl transferase inhibition; Q9F4F7; Biochemical Sfp PPTase activity, qHTS; Potency, µM, for the others: largest response in the series, negative = inhibition, usual class: inhibitors; 310,000 compounds, 3.5% hits; AID 1490;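 further: the enzyme is Sfp with the accession as filed and its product quenches rhodamine fluorescence; 0% = enzyme reaction without inhibitor and -100% = no enzyme wells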
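After 15 min at room temperature with compound, 15 nM Sfp received 5 uM rhodamine-CoA plus 12.5 uM BHQ-2-ybbR (50 mM Hepes pH 7.6, 10 mM MgCl2). Rate came from the fluorescence difference over 30 min, ex 525/em 598 nm.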
G9a block – blocks human histone lysine methyltransferase G9a | G9a H3K9 monomethylation, AlphaScreen, 2 h | Potency, µM (doses to about 102 µM), for inactives: at the highest dose activity, negative = inhibition, hits mostly inhibitors | 350,000 compounds, 8.8% hits | AID 504332; further: on the % scale 0 is the no-effect control and ±100 the full control effect; nearly all actives have a fitted effect of over 75% in size
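Readings reflect AlphaScreen signal from monomethyl-H3K9 antibody detection. HMT at 20 nM; substrate b-H3K9 500 nM; cofactor SAM 20 uM; 2 h RT reaction; compounds tested as titrations in qHTS with 15 min preincubation.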
Active calls of the source: *; ? = inconclusive; · = not tested or not shown; ! = not confirmed by another sample; [ ] = another dose, or the depositor's remark. The call rests on the fitted dose curve; in most records, active means well fitted curve in the direction sought with a large enough effect; inconclusive means small, poorly fitted or top-dose-only effect, or another doubt; inactive means no such curve, though single readings can be large; an effect the other way counts as inactive or inconclusive. Potency means the concentration at half of the fitted maximal effect.

SMILES	PLK1 PBD inh	HP1b chromo inh	BAZ2B inh	JMJD2A Tudor	Sfp inh	G9a block
COc1ccc(/C=C/c2nc(S(=O)(=O)c3ccccc3)c(N(C)C)o2)cc1OC	-6%	5%[57 µM]	?	-5%	-6%	9%[0.501 µM]
Cc1ccc(S(=O)(=O)N2[C@@H](c3ccccc3F)C(C(=O)O)=CC[C@H]2c2ccc(C(C)C)cc2)cc1	?	31%	-29%	-13%	·	14%[2.33 µM]
Clc1ccc(CN2CCC(CNc3ncnc4onc(-c5ccc(Cl)cc5)c34)CC2)cc1	·	13%	?	?	·	-9%[59 µM]
Cc1sc(NC(=S)Nc2ccc(F)cc2)c(C(N)=O)c1C	?	-10%	-15%	-6%[11.4 µM]	20µM*	28µM*
CC(C)(C)C1c2[nH]c3ccccc3c2CCN1CCCn1cccn1 (stereo not given)	-4%	24%	-19%	-28%	13%	-28%
NC1=NC(=O)/C(=C/c2ccc(-c3ccc(S(N)(=O)=O)cc3)o2)S1	5%	106%	-35%	?	?	?
COCC(=O)N1CCC2(CC1)CCN(c1ccncc1)CC2	·	·	·	·	40%	-5%[12.7 µM]
CC(=O)Nc1ccc(S(=O)(=O)N(Cc2ccco2)Cc2cc3ccccc3[nH]c2=O)cc1	-7%	55%	-31%	-18%	1%	35µM*
COc1ccc(/C=C(/C#N)C(=O)Nc2cccc([N+](=O)[O-])c2)cc1C(=O)O	-15%	-18%	?	-25%	14%	45µM*
Cc1ccccc1CNC(=O)CC1C(=O)NCCN1CC1CCCCC1 (stereo not given)	-9%	32%	-10%	-15%	4%	?
Cc1c(C(=O)N(C)C)sc2c1c(=O)n(-c1ccc(Cl)cc1)c(=O)n2Cc1ccccc1F	·	35%	-7%	-6%	·	5%[59 µM]
CN(C)C(=S)Nc1ccc2ccccc2c1	-10%	7%	-28%	-10%	-7%	-38%[59 µM]
Cc1cn(C2CCCCO2)c(=O)nc1NO (stereo not given)	-3%	14%	·	89µM*	·	·
O=C(c1cc2ccccc2cc1O)N1CCN(c2ccccc2O)CC1	-3%	-13%	-35%	?	·	45µM*
O=C1c2c(O)cc(O)cc2OC(c2ccc(O)c(O)c2)C1O (stereo not given)	·	·	·	·	-7%	?
CC1(C)CC(=O)N(c2cc(Cl)ccc2Cl)C(=O)C1	-6%	21%	4%	-15%	24%	10%
CCNc1ccc(Br)cc(C(=O)/C=C/c2ccc(Cl)cc2Cl)c1=O	?	?	45µM*	45µM*	22µM*	8.9µM*
COc1ccccc1Nc1c2c(nc3ccc(NC(=O)c4ccccc4F)cc13)CCCC2	·	0%	?	?	·	?
Cc1ccc(OCC(=O)OCC(=O)c2c(N)n(C)c(=O)n(C)c2=O)cc1C	-1%	38%	1%	-2%	-1%	-6%[12.7 µM]
O=C1CN(C(=O)COC(=O)/C=C/c2ccco2)c2ccccc2N1	9%	1%	?	-12%	-23%	45µM*
COc1cccc(-c2c(-c3cc(OC)cc(OC)c3)n(C)c3ccc(-c4ccc5cc[nH]c5c4)cc23)c1	-16%	13%	·	-26%	·	·
CC(=O)Oc1ccc(N2C(=O)c3cccc4c([N+](=O)[O-])ccc(c34)C2=O)cc1	-3%	7%	6%	-11%	-4%	·
Cc1ccc2sc(N(CCCN(C)C)C(=O)CN3C(=O)c4ccccc4C3=O)nc2c1C	-14%	-13%	·	-36%	-8%	50µM*
Fc1ccc(-n2c(Cn3nnc4ccccc43)n[nH]c2=S)cc1	-5%	31%	?	18µM*	-28%	·
COc1cccc(/C=C2\SC(N3CCCC(C)C3)=NC2=O)c1OC (stereo not given)	?	21%	-17%	-7%	-10%	71µM*
SMILES	PLK1 PBD inh	HP1b chromo inh	BAZ2B inh	JMJD2A Tudor	Sfp inh	G9a block
COc1cc(OC)c(NC(=O)CN2CCCN(Cc3ccccc3C)S2(=O)=O)cc1Cl	·	18%	-14%	-10%	·	10%[59 µM]
O=C(NCCC(=O)N1CCN(S(=O)(=O)c2ccc(Cl)cc2)CC1)Nc1ccccc1	0%	8%	8%	-17%	·	50µM*
COc1cccc(C2=CC(c3ccc(OC)c(OC)c3)NC(=S)N2)c1 (stereo not given)	-16%	46%	?	-19%	5%	·
Cc1nc2scc(C)n2c(=O)c1S(=O)(=O)NCCc1ccc(Cl)cc1	-7%	18%	2%	-5%	27%	12%
COc1ccc(Oc2ncc3nc(-c4ccccc4)c(=O)n(Cc4cccs4)c3n2)cc1	·	·	·	·	6%	9%[12.7 µM]
C/C=C(/C)C(=O)Nc1cccc(C2=NOC3(C2)C[C@@H](C(N)=O)N(C(=O)CCCCC)C3)c1 (stereo not given in full)	-1%	32%	3%	-22%	7%	3%[59 µM]
CC1CC(C)CN(C(=O)C(C)N(C)CC(=O)Nc2ccc(Cl)cc2)C1 (stereo not given)	6%	?	45µM*	7.9µM*	?	50µM*
Cc1ccc(C)c(-n2c(CCC(=O)O)ccc2-c2ccc(Cl)cc2)c1	·	-13%	40µM*	?	·	13µM*
COc1ccccc1CNC(=O)COC(=O)CNS(=O)(=O)c1ccc(C)cc1	-7%	9%	-26%	-19%	28µM*	71µM*
COc1ccccc1CNC(=O)c1cccc(-c2ccccc2OC)n1	·	·	·	·	15%	?
COc1ccc(-n2nc(C(=O)NCCc3cccc(C)c3)c3c4ccccc4n(C)c3c2=O)cc1Cl	·	13%	·	-19%	·	-3%[59 µM]
COC(=O)c1ccc(N2NC(=O)/C(=C/c3cc(OC)c(O)c(OC)c3)C2=O)cc1	19%	?	45µM*	?	-28%	2.8µM*
O=C1CC(N2CCN(c3ccccc3O)CC2)C(=O)N1Cc1ccccc1 (stereo not given)	-6%	28%	-20%	-17%	-2%	-24%
CCOc1ccc(S(=O)(=O)N/N=C2/CCCC(=O)C2)cc1	-12%	26%	1%	-26%	-7%	10µM*
CCn1cc(C(=O)OCC(=O)Nc2ccc(F)cc2F)c(=O)c2ccc(C)nc21	·	46%	-6%	-16%	·	?
COc1ccc(NC(=O)C2C3C=CC4(O3)C2C(=O)N(CCN2CCCCC2)C4C(=O)NC2CCCCC2)cc1 (stereo not given)	-1%	5%	5%	-13%	1%	24%
CCOC(=O)c1c(NC(=O)c2ccccc2Br)sc2c1CCc1ccccc1-2	6.7µM*	-4%	9%	-13%	40µM*	1.4µM*
Cc1ccc(N2CCOCC2)c2c1C(=O)c1ccccc1C2=O	-13%	13µM*	14µM*	32µM*	1%	3.5µM*
C=CCc1ccccc1OCC(O)CN1CCN(Cc2ccc3c(c2)OCO3)CC1 (stereo not given)	-6%	10%	56µM*	-33%	7%	45µM*!
